High-throughput results as filed in PubChem BioAssay.
This excerpt belongs to a sample that is enriched for hits.
Tg IFNy HTS = blocks Toxoplasma gondii growth in the presence of IFN-gamma; Toxoplasma gondii growth in IFN-gamma-treated host cells; stronger effect = lower value; activity change, negative = inhibition, % (no concentration beside the values); 69,000 compounds, 3.8% hits; AID 1259416; in the data active means activity change below about -70%, passing the limit was not always enough;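 further: host cells are HeLa cells infected with Toxoplasma gondii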
Numbers stand for hits; n = inactive; ! = not active in a repeat.

SMILES | Tg IFNy HTS
COc1cccc(-c2nc3c(s2)CN(S(=O)(=O)c2ccc(C)c(C)c2)CC3)c1 | -104.0
Cc1ccccc1CC(=O)N1CCC2(CC1)Nc1cc(F)ccc1-n1cccc12 | n
O=C1NCCN(Cc2ccccc2)C12CCN(S(=O)(=O)c1ccc(F)cc1)CC2 | n
COCCc1ncc(CN(Cc2ccncc2)Cc2ccc3c(c2)OCO3)cn1 | -71.3
CN(C)CCN1CCC2(CC1)CC(NCc1cccs1)c1ccccc12 (centres undefined) | n
COc1ccc(-c2nc3c(s2)CN(S(=O)(=O)c2ccc(C)c(C)c2)CC3)cc1 | -103.1
Cc1cccc2[nH]c(C3CCCN3S(=O)(=O)NCc3ccccc3)nc12 (centres undefined) | n
CC1=NN(C)C(=O)/C1=N\OC(=O)c1ccc(Cl)cc1 | n
CCOc1ccc(-c2cc3c(=O)n(Cc4nc(-c5ccc(OCC)cc5)oc4C)ccn3n2)cc1 | n
Cc1nc(OCC(=O)Nc2ccc(Br)cc2)c2ccccc2n1 | n
OCc1ccccc1-c1nc2ccccc2o1 | n
CC1CCN(c2ncc(-c3cncn3CCNC3CCS(=O)(=O)C3)cn2)CC1 (centres undefined) | n
Cc1ccccc1-c1noc(-c2c(O)c3ccc(F)cc3n(C)c2=O)n1 | n
Cn1cc(NC(=O)c2cccc(CN3CCCC(O)C3)c2)cn1 (centres undefined) | n
c1ccc2c(-c3cc(NC4CCNCC4)nc4[nH]ccc34)n[nH]c2c1 | -75.1
CC(C)(C)c1csc(NC(=O)Nc2ccc(Cl)cc2)n1 | -103
O=C(Nc1ccc(OC(F)(F)F)cc1)c1c(O)c2ccccc2[nH]c1=O | n
NC(=O)CSc1nnc(-c2cccnc2)o1 | n
CCN1C[C@@H]2C3(CCN(C(=O)c4cscn4)CC3)CC[C@@]2(C(=O)NC)C1 | n
CCN1c2cc(C)ccc2-n2cccc2C12CCN(C(=O)Nc1cc(Cl)ccc1OC)CC2 | -116
Cc1cccc(-c2nnc(-c3nc(NCCCN4CCCC4=O)c4ccccc4n3)o2)c1 | n
Cc1nc(-c2ccc(F)cc2)sc1CCNC(=O)C(=O)Nc1ccc2c(c1)OCCO2 | n
O=C(NCc1cc(Cl)c2c(c1)OCCCO2)c1cccc(Nc2ncccn2)c1 | -71
CN1C2CCC1CC(OC(=O)c1c[nH]c3ccccc13)C2 (centres undefined) | n
CC(c1ccon1)N(C)CC(=O)Nc1nc2ccccc2[nH]1 (centres undefined) | n
SMILES | Tg IFNy HTS
Cc1ccc(C2(O)CCN(C(=O)c3cc(-c4ccncc4)n[nH]3)CC2)nc1 | n
CCn1c(SCc2nc(-c3ccccc3C)oc2C)nc(=O)c2c(C(=O)OC)cc(C3CC3)nc21 | n
Cc1[nH]n2c(=O)c3c(nc2c1-c1cccs1)CCC3 | n
COc1ccc(CNC(=O)c2nc3c(s2)CCN(C(=O)CC(C)C)CC3)cc1 | n
CNC(=S)N1N=C(c2c(-c3ccccc3)c3cc(Cl)ccc3[nH]c2=O)CC1c1ccccc1 (centres undefined) | n
Cc1ccc(NC(=O)Cn2c(=O)cc(C(=O)N3CCc4ccccc4C3)c3ccccc32)cc1F | n
O=C(Nc1ccc2c(c1)OCCO2)c1csc(-c2cccc3c2CCO3)n1 | n
COc1cccc(-c2nc3c(s2)CN(S(=O)(=O)c2ccccc2Cl)CC3)c1 | -102.2
Cc1cc(F)ccc1NC(=O)Cn1ncc2c(N3CCN(c4ccccc4)CC3)ncnc21 | n
FC(F)(F)c1ccc(C2=NCCO2)cc1 | n
Cn1cc(C(=O)O)c(=O)c2ccccc21 | n
CCN(CC)C(=O)c1sc(NC(=O)c2c(OC)cccc2OC)c(C#N)c1C | -83
C=CCN1C(=O)C2(c3ccccc31)c1[nH]c3ccccc3c1CCN2C(C)=O (centres undefined) | n
COc1ccc(NC(=O)N(C)C[C@@H]2OCc3cnnn3CCCC(=O)N([C@H](C)CO)C[C@@H]2C)c(OC)c1 | n
CCNC(=S)NCCc1c[nH]c2ccccc12 | n
Cc1ccccc1N(CC(=O)NCCc1ccccc1)C(=O)c1ccc(N2CCCC2)nc1 | n
O=C1N(Cc2ccccn2)C(=O)C2(CCN(Cc3c(F)cccc3Cl)CC2)N1Cc1ccccc1 | -72.9
O=C(OOC(=O)c1ccccc1)c1ccccc1 | n
Cc1ccc2oc(C(=O)N(C)C(C)c3nccs3)cc2c1 (centres undefined) | n
Cn1c(=O)c(C(=O)Nc2cnn(Cc3cccc(F)c3)c2)nc2ccccc21 | n
CC1NC(=O)COC12CCN(Cc1nccn1C)CC2 (centres undefined) | n
CN1CCc2nc(C(=O)N[C@H]3C[C@H](C(=O)N(C)C)CC[C@@H]3NC(=O)C(=O)Nc3ccc(Cl)cn3)sc2C1 | n
O=S(=O)(c1ccccc1F)N1CCC(c2nc3ccc(-c4ccncc4)cn3n2)CC1 | n
CNc1cc(-c2ccc(CN)cn2)c2cc[nH]c2n1 | n
CCOc1cccc(C2c3[nH]c4ccccc4c3CCN2C(=O)c2ccc(F)cc2)c1 (centres undefined) | -98
SMILES | Tg IFNy HTS
CN1CCN(c2ccc3ccc(C(=O)Nc4cccc(F)c4)cn23)CC1 | n
CNC(=O)Cc1ccc(-c2ccc(C(C)OC)cc2)cc1 (centres undefined) | n
COc1ccc(CCCNC(=O)c2ccc(N3CC(O)C3)nc2)cc1 | n
CCCN1C(=O)CCc2cc(NC(=O)c3cc(SC)ccc3Cl)ccc21 | n
CCCCN1CCC(O)(c2cnc(OC)nc2OC)CC1 | n
COc1cccc(CN(C)CC(=O)N2CCCC2c2ccc(Nc3ncccc3C)cn2)c1 (centres undefined) | n
COc1cccc(CNC(=O)CN2CCC3(CC2)Nc2ccccc2S(=O)(=O)N3)c1 | n
